Screen size: about 360,000 compounds; about 3,000 (0.83%) were called active. Cut-off read from the data, not from the text of the source: active = inhibition above about 38%; inactive = the rest. The full list was thinned out, with actives kept by preference.
Target: G-protein coupled receptor 183 (Homo sapiens) (UniProt P32249)
Experiment: blockers of oxysterol-driven EBI2 arrestin signaling – cell-based, luminescence, 7a,25-OHC stimulation, uHTS, primary screen (AID 651636);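 note: enzyme fragment complementation signal reports receptor beta-arrestin coupling in cells; 0% = agonist plus DMSO wells and 100% = wells without agonist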
Details: EBI2 beta-arrestin recruitment, 7a,25-OHC stimulated, at 5 µM, active compounds read high

Chain of G-protein coupled receptor 183 (Homo sapiens) (P32249 whole entry, looked up, the tested form may be a part): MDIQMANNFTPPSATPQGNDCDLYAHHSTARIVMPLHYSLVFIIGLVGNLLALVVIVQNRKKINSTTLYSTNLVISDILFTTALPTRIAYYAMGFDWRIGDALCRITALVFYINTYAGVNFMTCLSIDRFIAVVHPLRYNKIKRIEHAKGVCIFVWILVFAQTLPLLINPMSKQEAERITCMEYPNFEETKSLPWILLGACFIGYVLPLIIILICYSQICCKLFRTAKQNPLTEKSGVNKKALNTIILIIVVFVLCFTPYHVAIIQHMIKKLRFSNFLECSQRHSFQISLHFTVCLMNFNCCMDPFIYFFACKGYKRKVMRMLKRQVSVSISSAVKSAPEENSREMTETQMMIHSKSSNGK

| SMILES | inhibition |
| --- | --- |
| CCOC(=O)C(C)Oc1cccc2c(=O)n(CC(=O)N3CCc4ccccc43)ccc12 (stereo not given) | 11.2% (inactive) |
| CCN(CC)CCNc1nc(-c2ccc(OC(F)F)cc2)c(C)s1 | 7.54% (inactive) |
| COc1ccc(N2C(=O)C(O)C2c2ccc(C)cc2)cc1 (stereo not given) | -10.7% (inactive) |
| COc1ccc(N2CCN(C(=O)c3cccs3)CC2)cc1 | -0.686% (inactive) |
| COC(=O)CNC(=O)C(CCSC)NC(C)=O (stereo not given) | 5.29% (inactive) |
| COc1cccc(N(CC(=O)NC2CCCC2)C(=O)Cn2nnc(-c3ccc(C)cc3)n2)c1 | 7.66% (inactive) |
| CCOP(=O)(OCC)C(Cc1ccccc1)N=C(c1ccccc1)c1ccccc1 (stereo not given) | 23.7% (inactive) |
| CCC(=C/c1sc2ccc3ccccc3c2[n+]1C)/C=C1\Sc2ccc3ccccc3c2N1C | 1.97% (inactive) |
| O=C(NCc1ccc(Cl)cc1)C1CCN(S(=O)(=O)c2cccs2)CC1 | 53% (active) |
| CN1CCCN(S(=O)(=O)c2ccc3c(c2)OCCO3)CC1 | -1.61% (inactive) |
| COc1ccc(/C=C/C(=O)c2ccc(OC)cc2O)cc1 | 73.8% (active) |
| Cc1cccc(NS(=O)(=O)c2ccc(C)c(C(=O)NCc3cccnc3)c2)c1 | -2.61% (inactive) |
| COc1ccc(N2CCN(C(c3cc4ccc(C)cc4[nH]c3=O)c3nnnn3C3CCCC3)CC2)cc1 (stereo not given) | 2.46% (inactive) |
| O=C(CC1SC(N2CCCC2)=NC1=O)Nc1ccc(C(=O)NCCc2ccc(F)cc2)cc1 (stereo not given) | -2.4% (inactive) |
| FC(F)(F)Oc1ccccc1C(c1nnnn1C1CCCCC1)N1CCN(C/C=C/c2ccccc2)CC1 (stereo not given) | 70.3% (active) |
| CCOC(=O)C1=NN(c2ccc(Cl)cc2)/C(=C/C2=NCCc3cc(OC)c(OC)cc32)S1 | 6.84% (inactive) |
| N/C(=N\OC(=O)CCc1ccccc1)c1ccc(Cl)cc1 | 12.5% (inactive) |
| CC(=O)NC12CC3CC(C1)CC(C(=O)N1CCN(C(=O)c4ccco4)CC1)(C3)C2 | 1.98% (inactive) |
| COC1=C/C(=C/c2c(N)n3nc(CC(=O)N4CCOCC4)sc3nc2=O)C=CC1=O | -0.898% (inactive) |
| CC1(C)NC(=O)N(CC(=O)Nc2ccc(-c3ccccc3)cc2)C1=O | -7.07% (inactive) |
| Cc1cccc(OCCC(=O)OCc2csc(CC(=O)Nc3ccccc3C)n2)c1 | -1.51% (inactive) |
| Cc1ccc(O/C=C2\OC(=O)c3ccccc32)cc1 | 55.5% (active) |
| FC(F)(F)c1cccc(-c2nc3ccccc3n2C(c2ccccc2)c2nc3ccccc3[nH]2)c1 (stereo not given) | 8.62% (inactive) |
| CCCCC(=O)N(C)c1c(CC)nc2c(OCc3ccc(Cl)cc3Cl)cccn12 | 42.4% (active) |
| CCCCCN1CC(O)=C(c2nc(-c3ccc(Cl)cc3)cs2)C1=N | -3.67% (inactive) |
| O=C(/C=C/c1ccccc1[N+](=O)[O-])OCC(=O)N1CCCC1 | -0.221% (inactive) |
| COc1ccc([C@H]2CC(=O)C=C(c3ccc(C)cc3)C2)cc1 | 81.1% (active) |
| Cc1ccc(C)c(C(=O)N2CCC(n3nccc3NC(=O)C3CC3)CC2)c1 | 5.07% (inactive) |

| SMILES | inhibition |
| --- | --- |
| CN1CCN(c2ccccc2NC(=O)COc2ccc(C3CCCCC3)cc2)CC1 | 22.8% (inactive) |
| CC(C)C[C@@H]1COc2cc(N3CCC[C@@H]3CO)ccc2S(=O)(=O)N1 | -0.978% (inactive) |
| COc1ccc(S(=O)(=O)NCC(=O)NCc2cc(=O)n(C)c(=O)n2C)cc1F | 2.08% (inactive) |
| Cc1ccc(C(=O)O)cc1S(=O)(=O)NCC1CCCO1 (stereo not given) | -0.989% (inactive) |
| O=C(Nc1ncc2c(n1)-c1ccccc1OC2)c1ccc(Cl)cc1 | 9.5% (inactive) |
| COC(=O)[C@H](CC(C)C)NC(=O)N1CCCCC1C (stereo not given in full) | -4.31% (inactive) |
| COc1cc(/C=C(/NC(=O)c2ccccc2)C(=O)Nc2cccc(O)c2)c([N+](=O)[O-])cc1OC | 5.05% (inactive) |
| CC(=O)c1c(C)[nH]c(C(=O)OCC(=O)Nc2c(C)n(C)n(-c3ccccc3)c2=O)c1C | 8.82% (inactive) |
| CCCn1nc(NC(=O)C(C)C)c2cc3cc(OC)ccc3nc21 | 16.4% (inactive) |
| CCn1c(=S)sc2c(=O)n(CC(=O)Nc3ccc(OC)cc3)c(C)nc21 | 1.99% (inactive) |
| C=CCn1c(C(C)NC(=O)CC)nc2ccccc21 (stereo not given) | -24.2% (inactive) |
| Cc1cc(OCC(=O)N2CCN(c3ncccn3)CC2)ccc1Cl | 86.6% (active) |
| Cc1ccc(CSCCNC(=O)CN(c2ccc(F)cc2)S(C)(=O)=O)cc1 | 59% (active) |
| O=C(NNC(=S)Nc1ccc(F)cc1)[C@H]1C[C@@H]1c1ccccc1 | -13.1% (inactive) |
| CC(CNS(=O)(=O)c1ccc(Br)cc1)CN(C)C (stereo not given) | 0.0488% (inactive) |
| Cc1nnc(SC(C)C(=O)c2c[nH]c3ccccc23)n1C1CC1 (stereo not given) | -6.27% (inactive) |
| COc1cc(C(C)=O)ccc1OC(=O)CN1C(=O)c2ccccc2C1=O | -7.55% (inactive) |
| C/C(=N\NC(=O)C1(C)CC1(Br)Br)c1ccc(C)cc1C (stereo not given) | 4.16% (inactive) |
| Cc1ccccc1C(=O)NCC(c1ccco1)N1CCc2ccccc21 (stereo not given) | 6.76% (inactive) |
| COCCCNc1ccn2nc(-c3ccc(CC(C)C)cc3)cc2n1 | 36.9% (inactive) |
| COC(=O)[C@H](Cc1ccccc1)NC(=O)[C@@H]1C[C@H]1[C@@H](NC(=O)OCc1ccccc1)c1ccccc1 | 16.3% (inactive) |
| C=CCOc1ccc(/C=C/C(=O)OCC(=O)NC2CCCCCC2)cc1 | 0.205% (inactive) |
| O=C(c1cc2ccccc2o1)N1CCN(S(=O)(=O)c2ccc(Cl)s2)CC1 | 91.3% (active) |
| Cn1cc[n+](C)c1COc1ccc(C=O)cc1 | -3.22% (inactive) |
| O=C1NC(c2ccccc2)Cc2ccncc21 (stereo not given) | -15.8% (inactive) |
| CCOC(=O)C1CCN(C(=O)COc2cc(C)c(Br)c(C)c2)CC1 | 74.6% (active) |
| CC(=O)c1ccc(NC(=O)CCc2nnc3ccc(NCc4ccco4)nn23)cc1 | -2.75% (inactive) |
